Assay outcomes deposited in PubChem by National Center for Advancing Translational Sciences (NCATS).
This is a sample that favours compounds with a hit; in the whole collection about 19% have one here.
DT40 TDP1 no CPT – qHTS for Inhibitors of human tyrosyl-DNA phosphodiesterase 1 (TDP1): qHTS in cells in absence of CPT; DT40 Tdp1-/- hTDP1 cells, no CPT, ATP luminescence, 48 h; Potency, µM (titrated, usually from 46.2 µM), usual class: inhibitors; 420,000 tested, 15% active; AID 686978, 2013; further: nearly all actives have a fitted effect of over 55% in size
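Camptothecin absent (DMSO only). Human TDP1-complemented DT40 knockout cells, 400 cells/well, 37 °C for minimum 48 hr; ATP measured via CellTiter-Glo, 30 min dark incubation, luminescence.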
TDP1 inh – blocks human tyrosyl-DNA phosphodiesterase 1; Q9NUW8; recombinant TDP1, AlphaScreen DNA substrate cleavage; Potency, µM (doses to about 130 µM), hits mostly inhibitors; 350,000 tested, 0.28% active; further: nearly all actives have a fitted effect of over 40% in size
Target sequence (Q9NUW8 whole entry, looked up): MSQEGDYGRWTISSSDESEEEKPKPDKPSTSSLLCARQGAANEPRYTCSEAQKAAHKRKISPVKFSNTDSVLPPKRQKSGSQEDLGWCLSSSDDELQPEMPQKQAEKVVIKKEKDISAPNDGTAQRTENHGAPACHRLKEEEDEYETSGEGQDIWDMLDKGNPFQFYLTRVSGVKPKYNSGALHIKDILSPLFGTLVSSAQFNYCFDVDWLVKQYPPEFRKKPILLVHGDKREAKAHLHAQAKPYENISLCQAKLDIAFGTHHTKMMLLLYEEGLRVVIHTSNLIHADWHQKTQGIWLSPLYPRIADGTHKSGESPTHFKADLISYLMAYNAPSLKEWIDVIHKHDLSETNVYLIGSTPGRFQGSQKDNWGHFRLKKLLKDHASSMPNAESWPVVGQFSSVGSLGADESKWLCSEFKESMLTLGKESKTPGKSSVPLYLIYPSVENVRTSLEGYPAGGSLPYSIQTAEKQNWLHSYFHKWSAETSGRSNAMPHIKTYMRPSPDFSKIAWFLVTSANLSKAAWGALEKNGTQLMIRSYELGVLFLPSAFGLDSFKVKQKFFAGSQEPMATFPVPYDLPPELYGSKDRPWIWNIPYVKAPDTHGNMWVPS
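Here, a 5' biotin and 3' phosphotyrosine-FITC DNA oligonucleotide reports Tdp1 activity: intact substrate bridges AlphaScreen beads, while cleavage leaves a 3' phosphate and drops signal. All incubations at room temperature.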
VP16 counter – counter-screen for ROR gamma inhibitors: Gal4-VP16 reporter; Drosophila S2 Gal4-VP16 UAS-luciferase, luminescence, 20 h; AID 2546; 310,000 tested, 3.5% active; Potency, µM (highest dose often 53.6 µM), hits mostly inhibitors;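 further: Gal4-VP16 expression switched on by copper sulfate through the metallothionein promoter; nearly all actives have a fitted effect of over 50% in size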
DT40 TDP1 CPT – growth inhibition of DT40 Tdp1-/-;hTDP1 cells with camptothecin (screen for TDP1 inhibitors). chicken DT40 Tdp1-/-;hTDP1 cells + 20 nM CPT, ATP luminescence, 48 h. Potency, µM (series often up to 46.2 µM), hits mostly inhibitors. 420,000 tested, 12% active; further: nearly all actives have a fitted effect of over 55% in size
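Chicken DT40 Tdp1-/- cells complemented with human TDP1, 400 cells/well, exposed to compounds plus 20 nM camptothecin for at least 48 h at 37 C; viability read as ATP content by CellTiter-Glo luminescence.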
RORgamma inh – blocks mouse ROR gamma transcriptional activity | P51450 | Drosophila S2 Gal4-RORgamma UAS-luciferase reporter, 20 h | Potency, µM (titrated, usually from 53.6 µM), usual class: inhibitors | 310,000 tested, 5.4% active | AID 2551; further: nearly all actives have a fitted effect of over 60% in size
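Stable Schneider cell line, Gal4 DNA-binding domain fused to ROR gamma, UAS-luciferase. Cmpd 1 hr RT → CuSO4 700 uM final → 20 hr RT → luciferase reagent 10 min → luminescence.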
Numbers stand for hits; – = inactive; ? = inconclusive; · = not tested or not shown; ! = a repeat was not active; [ ] = remark or other dose. The call rests on the fitted dose curve; in most records, active means well fitted curve in the direction sought with a large enough effect; inconclusive means small, poorly fitted or top-dose-only effect, or another doubt; inactive means no such curve, though single readings can be large; an effect the other way counts as inactive or inconclusive.

SMILES | DT40 TDP1 no CPT | TDP1 inh | VP16 counter | DT40 TDP1 CPT | RORgamma inh
O=C(/C=C\c1ccc(-c2cccc([N+](=O)[O-])c2)o1)N1CCOCC1 | 23.1µM | – | – | ? | –
Cc1cc(C(=O)CN2C(=O)NC(C)(c3ccc(F)c(F)c3)C2=O)c(C)n1C1CC1 (configuration not stated) | 5.8µM | · | · | 7.3µM | ·
Nc1c(C(=O)Nn2cnnc2)cc([N+](=O)[O-])cc1[N+](=O)[O-] | · | – | – | · | –
O=S(=O)(c1ccccc1)N1N=C(c2ccccc2)CC1c1ccccc1 (configuration not stated) | ? | – | ? | ? | –
COc1cc2cc(C(=O)N3CCOCC3)cc(-c3ccc(C)cc3)c2cc1OC | – | · | 8.9µM | – | ?
CN(C1=C(N2CCOCC2)C(=O)c2ccccc2C1=O)c1ccccc1 | 16µM | – | – | 13µM | 14µM
Cc1ccc(CN2C(=O)c3ccccc3C2c2nnnn2-c2c(C)cccc2C)cc1 (configuration not stated) | 29.1µM | · | · | ? | ·
CC1c2ccsc2CCN1S(=O)(=O)c1ccccc1 (configuration not stated) | – | – | ? | – | ?
CC(=O)CSc1cc(C)nc2c(-c3ccccc3)c(C)nn12 | ? | – | – | – | ?
CC(C)(C)NC(=O)CN(Cc1cccs1)C(=O)C1COc2ccccc2O1 (configuration not stated) | – | – | – | – | –
O=C(c1cnn2cccnc12)N1CCOc2ccc(C(O)C(c3ccccc3)c3ccccc3)cc2C1 (configuration not stated) | ? | · | · | –[9.04 µM] | ·
O=C(NCc1ccccc1)C1C(c2ccccc2)=Nc2ccccc2N1C(=O)c1ccncc1 (configuration not stated) | – | · | · | – | ·
Cc1ccccc1OCCCCn1cnc2ccccc21 | 13µM | – | 10µM | 11.6µM | –
CC(=O)/C(C#N)=C1\NC(=O)C(Cc2ccc(C)c(Cl)c2)S1 (configuration not stated) | 2.06µM | – | – | 10.3µM | –
Cc1cc(NC(=S)Nc2ccc(C)c(Cl)c2)n[nH]1 | ? | – | 1µM | ? | 0.35µM
CCCCNC(=O)C1(C)CCN1C(=O)c1ccc2c(c1)C(C)(C)CCC2(C)C (configuration not stated) | 13µM | · | · | 21µM | ·
FC(F)Oc1ccc(NC(=S)NCc2cccnc2)cc1 | – | – | – | – | –
CC(=O)N(C(C)=O)N1C(=O)c2cccc3c(N4CCOCC4)ccc(c23)C1=O | ? | – | – | – | –
CC1(C)NC(=O)N(CN2C(=O)NC(C)(C)C2=O)C1=O | – | – | – | – | –
Cc1ccc(C(=O)NCCc2ccc(S(N)(=O)=O)cc2)o1 | – | – | – | – | –
COc1ccc([N+](=O)[O-])cc1N(CC(O)CN(CC(C)C)CC(C)C)S(=O)(=O)c1ccccc1 (configuration not stated) | 21µM | – | – | ? | –
c1ccc(CN=C2NN=C(c3ccccc3)CS2)cc1 | ? | – | – | ? | ?
O=[N+]([O-])c1ccc(-c2csc(N3CCCCCC3)n2)cc1 | – | · | – | – | ?
Oc1ccc(Nc2nc3ccccc3nc2Nc2ccc(O)cc2)cc1 | 2.31µM | – | ? | 1.64µM | 15.8µM
COc1cccc(C(=O)NCC(c2ccco2)N2CCc3ccccc3C2)c1 (configuration not stated) | – | –[0.505 µM] | · | – | ·
SMILES | DT40 TDP1 no CPT | TDP1 inh | VP16 counter | DT40 TDP1 CPT | RORgamma inh
COc1ccc(C(=O)N2CCN(c3ccc([N+](=O)[O-])c(-n4nc(C)cc4C)c3)CC2)cc1 | – | – | – | – | –
CCCCOC(=O)c1ccc(NC(=O)C(=O)NCc2ccncc2)cc1 | 23.1µM | – | ? | 23.1µM | ?
COCCn1c(C)cc(C(=O)CSc2ccc3ccccc3n2)c1C | ? | – | – | ? | ?
CC1=CC(C)(C)NC(=S)N1c1ccc2ccccc2c1 | ? | – | 6.3µM | ? | 3.5µM
Cc1nn(C)c(Oc2ccc(Cl)cc2)c1C(=O)Nc1ccc(F)cc1F | 7.3µM | – | – | ? | –
COc1cc(OC)c(NC(=O)CCc2nc(-c3ccc(C)cc3)no2)cc1Cl | 23µM | – | – | 18µM | ?
CCC(C)N(C(=O)CSc1nc(-c2cccs2)nc2ccccc12)C1CCS(=O)(=O)C1 (configuration not stated) | 16.4µM | · | · | ? | ·
Oc1c(Cl)cc(Cl)cc1/C=N/NC(=S)NC1CC2C=CC1C2 (configuration not stated) | 12µM | – | 20µM | ? | 4.5µM
CCOC(=O)Nc1cccc2ccccc12 | – | – | – | – | –
CCN(CC)CCNS(=O)(=O)c1ccc2c3c(cccc13)C(=O)N2 | 15µM | – | – | ? | –
CC(=O)c1ccc(NC(=O)CSc2nnc(-c3ccco3)o2)cc1 | – | · | – | – | –
COc1ccccc1NC(=S)NCc1ccccn1 | 4.1µM | – | ? | 2.3µM | ?
COc1cccc(NC(=O)c2cc(-c3ccco3)nc3ccccc23)c1 | ? | · | · | – | ·
CCOC(=O)c1ccc(Nc2nn3c(=O)c4ccccc4nc3s2)cc1 | – | – | · | – | ·
COc1cc(OC)c(NC(=O)Nc2nnc(N(C)C3CCCCC3)s2)cc1Cl | 8.2µM | – | · | 21µM | ·
COc1ccccc1NC(=S)N(Cc1ccccc1)Cc1cccnc1 | – | – | – | – | –
C=CCSc1nnc(-c2cnn(-c3ccccc3)c2-n2cccc2)n1C | – | – | – | – | –
COc1ccccc1-c1nnc(SCC(=O)NCc2c(C)c(Cl)cc(C(C)C)c2O)o1 | ? | – | – | 29.1µM | –
CCOC(=O)c1cc(-c2ccccc2)sc1NC(=O)CC | – | – | – | – | –
COc1ccccc1NC(=O)c1ccc(-c2ccccc2[N+](=O)[O-])o1 | ? | – | – | – | –
CCCN1CCc2c(sc(NC(=S)NC(=O)c3ccccc3)c2C#N)C1 | ? | – | –[10 µM] | 21µM | –
O=C(CSc1ccc(-c2cccs2)nn1)Nc1ccccc1 | 20.6µM | – | – | 13µM! | –
CC1(C)S[C@@H]2[C@H](NC(=O)[C@@H](N)c3ccccc3)C(=O)N2[C@H]1C(=O)O[C@H]1OC(=O)c2ccccc21 | · | –[21 µM] | – | · | –[2.98 µM]
COc1ccc(C(=O)NCc2ccc3c(c2)CCN3C(=O)c2ccc(F)cc2)cc1 | 21µM | – | · | ? | ·
Cc1nc(NC2=NCN(Cc3ccccc3)CN2)nc2ccccc12 | · | – | – | · | –
CC1(c2nnnn2Cc2ccccc2)CCC(=O)N1CCCN1CCOCC1 (configuration not stated) | – | · | · | – | ·
COc1ccc(/C=C2/SC(=O)N(CCC(=O)Nc3ccccc3)C2=O)cc1OC | ? | – | – | ? | ?
